aSyn UTR act – Activators via SNCA 5'UTR binding, MLPCN. alpha-synuclein 5'UTR reporter, activators screen. hit rate 7.1% among 300,000. activity score, % (tested at 7.5 µM), hits read low; in the data active = activity score below about -60%
Numbers stand for hits; n = inactive. Only a sample is shown.

SMILES	aSyn UTR act
Cc1cc2c(C)nc(N/N=C/c3ccc(F)cc3)nc2o1	-72
COc1ccc2nc(SCC(=O)NC3CC3)c(C#N)cc2c1	-68
O=C(NC(=S)Nc1ccc2cn[nH]c2c1)c1ccccc1	-173
Nc1nnc(SCC(=O)c2ccc3ccccc3c2)s1	-135
COC(=O)c1sc(NC(=O)COc2ccccc2C)nc1C	-90.5
Cn1cnc2cc(NCc3ccccc3Cl)ccc21	-92
CCOC(=O)c1c(C)[nH]c(C(=O)Nc2ccc(NC(C)=O)cc2)c1C	n
Oc1ccc(-c2nc3ccc4ccccc4c3c3c2CCC3)cc1O	-151.2
COc1ccc(/C(N)=N/OC(=O)c2ccc(Br)o2)cc1	-155
Cc1ccc(NC(=O)/C=C/c2ccc(Cl)cc2)nc1	-158
Cc1c(C(=O)N/N=C/C(C)C)[nH]c2c([N+](=O)[O-])cccc12	n
Cc1cc(C)nc(Nc2nc3ccccc3s2)n1	-177
CC(=O)c1c(C)[nH]c(C(=O)Nc2ccc(Cl)c(S(=O)(=O)N(C)C)c2)c1C	-174
CN(C)c1ccc(/C=N/NC(=S)NCc2ccco2)cc1	-126.6
Cc1ccc(OCC(=O)NCc2ccccn2)c(Br)c1	-104
COc1ccc(-c2cn3c(n2)CCC3)cc1	-91
CCC(=O)c1ccc(N2CCCCC2)c(F)c1	-68
COC(=O)c1cccc(NC(=O)c2onc3c2CCCC3)c1	n
Cc1ccn2cc(C(=O)Nc3ccccc3N3CCOCC3)nc2c1	-89.9
Cc1n[nH]c(=O)n1-c1ccc(OCc2ccccc2)cc1	-91
CCOc1cc(/C=C2/NC(=S)NC2=O)ccc1OCc1ccc([N+](=O)[O-])cc1	n
Cc1ccc(-c2cn(-c3ccccc3)c(=S)[nH]2)cc1C	-94
O=C(COc1ccccc1Cl)Nc1ccc2c(c1)OCO2	-145.4
Cc1nc(N)sc1C(=O)N/N=C/c1c[nH]c2ccccc12	-79
c1ccc(-n2ncc3c(NCCCN4CCOCC4)ncnc32)cc1	-97
SMILES	aSyn UTR act
Cc1ccccc1Nc1n[nH]c(C)c1[N+](=O)[O-]	-65
O=C(NNC1=NCCCCC1)Nc1cccc(Cl)c1	-136
Fc1ccc(NC(=S)Nc2cccc3ccccc23)cc1	-84
N=c1oc2ccccc2cc1-c1nc(-c2ccccc2)cs1	-64
COc1ccc2c(c1)C1=NN(/C(C)=C/C(C)=O)C(c3cccc(F)c3)C1CC2 (configuration not stated)	-64
Fc1ccc(Oc2nc(-c3ccccn3)nc3ccccc23)cc1	-94.6
Cc1nc(NC(=O)CCc2ccccc2)sc1C	-85.6
COc1cc(C(=O)N/N=C/c2ccsc2C)cc(OC)c1OC	n
COc1ccc(C2=NN3C(C2)c2ccccc2OC3c2cccs2)cc1 (configuration not stated)	-190
O=C(Nc1ccc([N+](=O)[O-])cc1)Nc1ccon1	n
COc1ccc2oc(=O)c(C(=O)Nc3ccccc3C)cc2c1	-199
CC(C)(C)C1CCC(OC(=O)CN2CCOCC2)CC1 (configuration not stated)	-108
COc1ccc2cc(-c3[nH]ncc3CN3C[C@@H]4CCC[C@H]3C4)ccc2c1	-78.2
CN(C)c1cccc(C(=O)N/N=C/c2ccsc2)c1	-157
Cc1cccnc1NC(=O)c1cc2ccccc2oc1=O	-200
Nc1cccc2nc3ccccc3cc12	n
Nc1nc(NC(=O)c2ccccc2)nn1-c1ccccc1	-71
O=C(Nc1nccs1)c1ccc2ccccc2c1	-114
Cn1nnc2cc(C(=O)Nc3ccccc3F)ccc21	-111
COc1ccc(C(=O)Nn2c(SCC(=O)NCc3ccco3)nc3ccccc3c2=O)cc1	n
CC(=O)Nc1ccc(C(=O)NCCc2ccccc2)cc1	-131
Fc1cccc(/C=N/Nc2nc3ccccc3[nH]2)c1	-160
Cc1ccc(OCC(=O)O/N=C(\N)c2ccncc2)c(C)c1	-182.1
Oc1cccc(/C=N/N2CCN(c3ccccn3)CC2)c1	-75.9
Cc1ccc(NC(=O)c2cccs2)cc1	-145.2
SMILES	aSyn UTR act
COc1cccc(CSc2nc3ccccc3[nH]2)c1	-144.3
O=C(NCCc1ccc(F)cc1)Nc1ccccc1	-70
Cc1cccc(/C(N)=N/OC(=O)Cc2ccccc2)c1	-142
CCCNC(=O)c1oc2ccc3c(c2c1C)C=CC(C)(C)O3	-90
C/C(=N\OC(=O)c1ccc(Cl)cc1)c1sc(-c2ccccc2)nc1C	-124
COc1ccc2ccccc2c1/C=N/Nc1cccc(C(=O)O)c1	-108.4
C/C(=N\Nc1ccc(Cl)c(C(=O)O)c1)c1ccc2c(c1)OCO2	-73
CCCCOC(=O)c1ccc(NC(=O)C2CCCO2)cc1 (configuration not stated)	-75
COc1ccc(Cc2nnc(N/N=C/c3ccc(O)cc3)[nH]c2=O)cc1OC	n
C/C(CC1CC(COCC(C)C)OC1=O)=N\Nc1nc(-c2ccccc2)cs1 (configuration not stated)	-82
O=C(Nc1ccc2c(c1)CCC2)c1cccs1	-144.9
Cc1cc(C(=O)N/N=C/c2cccc(Cl)c2Cl)no1	-107.8
O=C(Nc1ccc2c(c1)CCC2)Nc1ccc(F)cc1F	-129
Oc1ccc(Nc2nc3ccccc3nc2Nc2ccc(O)cc2)cc1	n
COc1ccc(-c2noc(CCCC(=O)NC3CCCC3)n2)cc1	n
COc1ccccc1C(=O)Nc1ccc2oc(-c3ccc(F)cc3)nc2c1	-201
CCOC(=O)c1cc2c(s1)-c1c(C)cccc1OC2	-163.7
C/C(=N\Nc1nc(Cl)c(Cl)cc1Cl)c1ccc(S(=O)(=O)NCc2ccco2)cc1	-64
Cc1ccc(C2=NN3C(C(=O)c4ccccc4)Oc4ccccc4C3C2)cc1 (configuration not stated)	-146
O=C(N/N=C1\CCCc2ccccc21)c1ccccc1Cl	-132
Cn1c(C(=O)N2COCC2(C)C)cc2c(=O)n3ccccc3nc21	-81
COc1ccc2c(c1)C1=NN(/C(C)=C/C(C)=O)C(c3ccc(F)cc3)C1CC2 (configuration not stated)	-78
O=C(Nc1nc2ccccc2[nH]1)C1CCN(S(=O)(=O)c2cccs2)CC1	-70
O=C(Nc1cccc(F)c1)N1CC=C(c2ccc(Cl)cc2)CC1	-110
COc1ccc(C(=O)Nc2ccc(Cl)c(Cl)c2)c(OC)n1	-104.5
SMILES	aSyn UTR act
CC(=O)c1c(C)nc(Nc2nc3ccccc3s2)nc1C	-83
Cc1cccc(-n2c(=S)[nH]c3c(oc4ccccc43)c2=O)c1	-88
O=C(NCCc1c[nH]c2ccccc12)c1ccc2c(c1)OCO2	-142
CC(=O)c1c(C)[nH]c(C(=O)OCC(=O)N2CCc3ccccc32)c1C	-131
O=C1CCCC/C1=C\Nc1ccc(Cl)cn1	-115.7
CCCOc1ccc(-c2c(=O)n(O)c3ccccc3[n+]2[O-])cc1	-176
Cc1ccc(C)c(OCC(=O)O/N=C(\N)c2ccccn2)c1	-131
Cc1cc(C)c(OCC(=O)Nc2ccc3c(c2)OCO3)cc1C	-112.1
O=[N+]([O-])c1cc(-c2nc(-c3ccncc3)no2)cc([N+](=O)[O-])c1	-118
CC(C)(C)SCCNC(=O)/C=C/c1ccc(F)cc1	-68
CCCCSc1nc2c(cnn2-c2ccccc2)c(=O)n1N	-118.9
COc1ccc(-c2csc(NC(=O)C3=COCCO3)n2)c(OC)c1	-86.3
COc1cccc(CNc2ccccn2)c1O	-100
C/C(=N\NC(=O)c1ccccc1F)c1cccc(NC(=O)c2ccccc2)c1	-94.0
O=C(COc1ccc(/C=N/NC(=O)c2cc3ccccc3o2)cc1Cl)Nc1ccccc1	n
